In the library only some 1.4% were active in any assay of this set; here they are far more common.
Bcl-B Bim block: human Bim-Bcl-B interaction inhibition | Q9HD36 | bead-based flow cytometry, Bim peptide-Bcl-B binding | inhibition, % at 10 µM | 190,000 compounds, 0.073% hits
Bcl-2 Bim block: disrupts Bim peptide binding to human Bcl-2 | inhibition, % at 10 µM | Bead-based flow cytometry, Bim peptide-Bcl-2 binding | 190,000 compounds, 0.06% hits | P10415; in the data active = inhibition above about 40%
Bcl-XL Bim block: disrupts Bim peptide binding to human Bcl-XL; inhibition, % at 10 µM; 190,000 compounds, 0.04% hits; bead flow cytometry, fluorescence; AID 1007; Q07817
Bcl-W Bim block: inhibitors of Bim-Bcl-W interaction, human. bead-based flow cytometry, Bim peptide-Bcl-W binding. 190,000 compounds, 0.02% hits. inhibition, % at 10 µM;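 also: higher means less fluorescent Bim peptide bound to Bcl-W beads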
Target sequence (Q92843 whole entry, looked up): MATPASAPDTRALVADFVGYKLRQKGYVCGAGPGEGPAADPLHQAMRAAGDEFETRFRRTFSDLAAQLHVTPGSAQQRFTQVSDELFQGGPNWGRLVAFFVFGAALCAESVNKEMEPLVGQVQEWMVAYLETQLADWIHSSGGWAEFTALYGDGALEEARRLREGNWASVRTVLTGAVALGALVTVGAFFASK
Bfl-1 Bim block: human Bim-Bfl-1 interaction inhibition; Q16548; Bead-based flow cytometry, Bim-Bfl-1 binding inhibition; inhibition, % at 10 µM; 190,000 compounds, 0.12% hits
Target sequence (Q16548 whole entry, looked up): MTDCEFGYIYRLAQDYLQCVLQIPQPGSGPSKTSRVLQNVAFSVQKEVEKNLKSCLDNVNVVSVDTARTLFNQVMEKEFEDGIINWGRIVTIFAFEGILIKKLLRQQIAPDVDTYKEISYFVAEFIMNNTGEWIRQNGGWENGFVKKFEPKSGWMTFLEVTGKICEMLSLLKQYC
Wee1 stabilizer: blocks degradation of human Wee1 kinase; HeLa Luc-Wee1K328M stability, luciferase luminescence; 100% = proteasome inhibitor MG132 effect; P30291; 220,000 compounds, 1.2% hits; reporter increase, % at 5 µM;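 active = activation above the mean of all tested compounds plus 3 SD, set per screening run, cut at about 8.8% in these data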;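 also: cells exposed to compound for 20 h before luminescence read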
Numbers stand for hits; 0 = inactive; - = no result shown. Rule as the data show it, unless noted: active = inhibition above about 40%.

SMILES | Bcl-B Bim block | Bcl-2 Bim block | Bcl-XL Bim block | Bcl-W Bim block | Bfl-1 Bim block | Wee1 stabilizer
CC(NCc1ccc(-c2ccccc2)cc1)C(O)c1ccccc1 (stereo not drawn) | 0 | 0 | 40 | 0 | 0 | 0
COc1ccc2oc(-c3ccccc3)c(C(=O)N3CCOCC3)c2c1 | 81.0 | 80.0 | 0 | 0 | 60.0 | 0
CC(C)CNS(=O)(=O)c1ccc(OCC(=O)Nc2ccc(F)cc2F)cc1 | 0 | 0 | 0 | 0 | 0 | 9.0
Cc1nnc(SCCn2c(N3CCC(Cc4ccccc4)CC3)nc3c2c(=O)[nH]c(=O)n3C)s1 | - | - | - | - | - | 0
Cc1nnc2n(CCc3ccccc3)c(=O)c3c4c(sc3n12)CCCC4 | - | - | - | - | - | 9.3
Cc1cc(Cl)ccc1OCCCC(=O)N/N=C/c1cccc([N+](=O)[O-])c1 | 0 | 0 | 0 | 0 | 0 | 0
Cn1c(=O)c2c(nc(OCc3ccc4c(c3)OCO4)n2Cc2ccccc2Cl)n(C)c1=O | 0 | 0 | 0 | 0 | 0 | 9.2
Cc1cc2n(c1)CCn1c(C)ccc1-2 | 40.0 | 0 | 0 | 0 | 0 | 0
CSc1nc(C)c(C(=O)C[n+]2ccccc2)cc1C#N | - | - | - | - | - | 9.8
O=C(COc1ccc([N+](=O)[O-])cc1)NCc1cccnc1 | 0 | 0 | 0 | 0 | 0 | 9.2
CCN(CC)CCn1c2ccccc2c2nc3ccc([N+](=O)[O-])cc3cc21 | - | - | - | - | - | 0
O=C(NCCCN1CCOCC1)c1cc(-c2ccc3c(c2)OCO3)nc2ccccc12 | 0 | 0 | 0 | 0 | 0 | 11
CC(=O)c1ccc(Nc2cc(C)nc3c(C)cc(C)cc23)cc1 | 0 | 0 | 0 | 0 | 0 | 10.8
O=C1/C(=C/c2ccccn2)SC(=S)N1Cc1ccccc1 | - | - | - | - | - | 10.9
CC(=O)Nc1nc(COc2ccc3ccccc3c2)cs1 | 0 | 0 | 0 | 0 | 0 | 0
CC(C)(C)OC(=O)NCCC(=O)N/N=C/c1cccc2nccnc12 | - | - | - | - | - | 9.3
Cc1ccc(S(=O)(=O)N(CCC(=O)O)c2ccccc2)cc1 | 0 | 0 | 0 | 0 | 0 | 0
COc1ccc(CCNC(=O)COc2ccc(C)nc2[N+](=O)[O-])cc1OC | 0 | 0 | 0 | 0 | 0 | 0
COc1ccc(-c2nn(-c3ccccc3)cc2/C=N/n2cnnc2)cc1OC | 0 | 0 | 0 | 0 | 0 | 9.3
CCCc1ccc(OCc2ccccc2)c2c(=O)cc(C(=O)OCC)oc12 | - | - | - | - | - | 0
CC(C)S(=O)(=O)c1csc(C(=O)Nc2ccc(F)cc2)c1N | - | - | - | - | - | 0
CC(C)(C)CC(=O)Nc1ccccc1N1CCN(c2ccccc2)CC1 | 0 | 0 | 0 | 0 | 0 | 11
CN(C)CCNS(=O)(=O)c1ccc(N2CCN(c3ccc(F)cc3)CC2)c([N+](=O)[O-])c1 | 0 | 0 | 0 | 0 | 0 | 0
CCN(CC)S(=O)(=O)c1cccc(C(=O)N/N=C/c2ccc(O)c(O)c2O)c1 | 43 | 0 | 54 | 0 | 0 | 0
CCN1CCCc2cc(CN(CCN3CCOCC3)C(=S)Nc3ccc(OC)c(OC)c3)ccc21 | 0 | 0 | 0 | 0 | 0 | 0
SMILES | Bcl-B Bim block | Bcl-2 Bim block | Bcl-XL Bim block | Bcl-W Bim block | Bfl-1 Bim block | Wee1 stabilizer
CCOC(=O)c1cnc(-c2ccccc2)nc1N | 0 | 0 | 0 | 0 | 0 | 0
CNC(=O)c1c(Br)cnn1-c1ccc(C)cc1 | 0 | 0 | 0 | 0 | 0 | 9.2
O=C(NCCCCNC(=O)c1ccc(Br)s1)c1ccc(Br)s1 | 0 | 0 | 0 | 0 | 0 | 16.5
CN(NS(=O)(=O)c1ccc(Cl)cc1)c1cnn(C)c(=O)c1Cl | - | - | - | - | - | 9.9
N#Cc1ccc(C(=O)Nc2nnc(-c3ccccn3)o2)cc1 | 0 | 0 | 0 | 0 | 0 | 9.4
COCCCn1c(SCC(=O)Nc2cccc(C)n2)nnc1-c1ccco1 | 0 | 0 | 0 | 0 | 0 | 0
O=C(Cn1nnc(-c2ccccc2)n1)N/N=C/c1ccco1 | 0 | 0 | 0 | 0 | 0 | 0
Cc1nc2cc(NC(=O)Nc3ccc(N4CCOCC4)cc3)ccc2n1C | 0 | 0 | 0 | 0 | 0 | 10
COC(=O)c1cnc(N2CCCN(S(=O)(=O)c3ccccc3)CC2)nc1C(F)(F)F | - | - | - | - | - | 0
COCC(=O)OCC(=O)Nc1cc(C)c(C)cc1[N+](=O)[O-] | 0 | 0 | 0 | 0 | 0 | 17.4
CCCCn1c(SCC(=O)Nc2cccc(C)n2)nnc1-c1ccco1 | 0 | 0 | 0 | 0 | 0 | 9.1
O=C1C2=C(CCCC2)C(=O)N1c1cccc(OCCBr)c1 | 0 | 0 | 0 | 0 | 0 | 0
Cc1cccc(N2CCC(N3CCN(C4CCCCC4)C(CCO)C3)CC2)c1C (stereo not drawn) | 0 | 0 | 0 | 0 | 0 | 0
COc1ccc(/C=N/NC(=O)CCn2cnc(-c3ccccc3)c2-c2ccccc2)cc1OC | 0 | 0 | 0 | 0 | 0 | 10.6

Compound activity: PubChem, several laboratories
